Several values for one entry are separate records, joined by “and”; a condition that tells them apart may be missing. Equal values may be shown once. A structure can be active in one record and inactive in another. Activity calls are given as the source filed them.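 Rule for the calls, unless noted: active = inhibition at or above 50% relative to wild type and mutant plate controls; inactive = inhibition below 50%.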

The results in this text go back to PubChem BioAssay.

A short description of assay [1]: inhibitors of TNFa-induced NFkB p65 translocation, primary screen, imaging, HUVEC, MLSMR starter and 10KST1 sets (AID 438;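 active = inhibition above 20% together with a positive visual image hit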;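 note: compound added about 3h40 before a 20 min TNFalpha stimulation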;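 for inhibition: signal is the nuclear over cytoplasmic p65 intensity ratio per well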). The note with it: HUVEC TNFa-induced p65 nuclear translocation; cell count: measured here: nuclei count (cytotoxicity indicator), at 2.08 µM; inhibition: at 2 µM, stronger effect = higher value, 0% TNFa-plus-vehicle, 100% no-TNFa wells.
Assay [2] can be described thus: reduction of polyQ htt aggregates in cells – imaging, exon1htt(103Q)mCFP cells, high-content imaging, primary screen (AID 483;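 active = visual image review flags a hit and inhibition of aggregation exceeds 20%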;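 note: compound exposure lasted 3 days before fixation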;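 for nuclei count: percent of the per-plate median nuclei count of sample wells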). The note with it: exon1htt(103Q)mCFP cell line, aggregate imaging, at 2 µM; inhibition of aggregation: stronger effect = higher value; nuclei count: measured here: cell count, toxicity.
Assay [3] can be described thus: endothelial E-selectin expression blockers – imaging, HUVEC, immunofluorescence, MLSMR starter and 10KST1 sets, primary screen (AID 487;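 active = visually confirmed hit in the image check and inhibition above 20%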;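 for inhibition: signal is fraction of cell area covered by stained E-selectin grains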;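 for nuclei count: 100% = median nuclei count of all wells on the same plate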). The note with it: HUVEC TNFalpha-induced E-selectin immunofluorescence imaging, at 2 µM; inhibition: stronger effect = higher value; nuclei count: measured here: cell number, toxicity.
The nature of assay [4]: Primary imaging screen for DUSP6 inhibitors that restore phospho-Erk in transfected HeLa cells, chemical complementation (AID 609;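 active = compounds giving at least 50% inhibition in the cell-based MKP-3 phosphatase rescue imaging test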;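 for inhibition: phospho-Erk level distribution per well compared with pooled transfected vehicle control wells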). The note with it: HeLa MKP-3 transfected, phospho-Erk imaging KS statistic, at 10 µM, cells stimulated with TPA for 15 min.
In assay [5] the target is Dual specificity protein phosphatase 6 (Homo sapiens) (UniProt Q16828). Described as above. The note with it: HeLa MKP-3 transfected, phospho-Erk imaging KS statistic; at 10 µM; stronger effect = higher value; cells stimulated with TPA for 15 min.
In assay [6] the target is Voltage-gated potassium channel subunit beta-2 (Rattus norvegicus) (UniProt P62483). Put plainly: inhibitors of rat Kvbeta2 reductase activity – biochemical, NADPH fluorescence, primary screen (AID 622;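 active = fluorescence slope higher than the sample average by over 3 SD, cut at about -0.22 in these data, passing the limit was not always enough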;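 note: slope of raw intensity against log time taken from 70 to 1610 s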). The note with it: recombinant KvBeta, 4-cyanobenzaldehyde reduction, at 10 µM, stronger effect = higher value.
Assay [7] has the same target. Description: enhancers of rat Kvbeta2 NADPH turnover – biochemical, NADPH fluorescence, primary screen (AID 623;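 active = NADPH fluorescence slope more negative than the mean of all samples by about 3 SD, 99.7% confidence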;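 note: fluorescence intensity change per second fitted from 20 to 320 s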). The note with it: Recombinant KvBeta, NADPH fluorescence decrease slope, 10 min; at 10 µM; stronger effect = lower value.
Assay [8] addresses Alpha-2C adrenergic receptor (Homo sapiens) (UniProt P18825). Description: compounds altering alpha2C-coupled GIRK flux – cell-based, HEK293 alpha2C/GIRK1/2, thallium flux, primary screen (AID 624;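 active = fluorescence slope after compound addition differing from the mean of all screened samples at 99.7% confidence, in either direction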;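 note: slope of fluorescence ratio to pre-addition baseline per second over 15 to 24 s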). The note with it: thallium flux BTC fluorescence, at 10 µM, actives lie on both sides.
The nature of assay [9]: inhibitors of larval lipid processing in zebrafish, primary screen, whole organism, PED6 fluorescence, gall bladder and intestine (AID 686;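 active = a full or partial loss of lipid-probe fluorescence in the fish gall bladder, intestine or both, judged by eye; inactive = no fluorescence loss, or compound toxic to the fish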;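 note: larvae 5 to 7 days old with five fish per well; signal comes from phospholipase A2 cleavage of quenched PED6 carried via bile; overnight exposure to compound and PED6 before scoring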). The note with it: Zebrafish larvae PED6 lipid processing, fluorescence scoring; screened at 20 µM (by protocol).
Assay [10] is described as follows: loss of swimming-algae plug formation – whole organism, Chlamydomonas reinhardtii, WT vs cilia-less mutant, absorbance, 96-well, primary screen (AID 463189).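 Note: 0% = wild type cc124 cells in DMSO and 100% = ciliumless bld1 mutant cells.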 The note with it: Chlamydomonas reinhardtii gravitaxis, OD600 absorbance, 2 days; at 10 µM; stronger effect = higher value.
A short description of assay [11]: blockers of RIG-like receptor reporter activation – cell-based, Sendai virus stimulus, luciferase, 10K MLSCN set, TLR/RLR signaling modifier project, primary screen (AID 602276;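 active = inhibition at or above 50% at 10 µM; inactive = inhibition below 50%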;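 note: firefly luciferase from ISG56 promoter only with Renilla not read in this screen; 0% = Sendai virus plus DMSO and 100% = medium plus DMSO without virus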). To be noted: HEK293 RL24 IRF3 luciferase reporter, at 10 µM, stronger effect = higher value. A general note: In a reporter assay the amount or activity of a reporter protein is the signal.
The nature of assay [12]: TLR3 IRF3 reporter activation blockers – cell-based, poly I:C stimulus, luciferase, 10K MLSCN set, primary screen (AID 602277;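 active = inhibition of the reporter signal at or above 50%; inactive = inhibition below 50%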). To be noted: HEK293-TLR3 RL24 IRF3 luciferase reporter, at 10 µM, stronger effect = higher value.
For assay [13], the target named is Muscarinic acetylcholine receptor M4 (Homo sapiens) (UniProt P08173). Put plainly: M4-linked GIRK flux change, two-sided – cell-based, HEK293 M4/GIRK, thallium flux, BTC-AM, M4 allosteric agonist project, primary screen (AID 625;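 active = fluorescence slope after compound addition differing from the mean of all tested samples at 99.7% confidence, mostly higher but some lower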;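 note: thallium influx through GIRK channels coupled to M4 in HEK293 cells with BTC-AM dye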). To be noted: at 10 µM, actives lie on both sides.
The mark [14] stands for this setting: measured here: cell density z-score.
Setting [15] is: measured here: nuclear c-Myc green intensity z-score.
Where [16] appears, read: measured here: nuclear pErk red intensity z-score, stronger effect = higher value.

Chain of Dual specificity protein phosphatase 6 (Homo sapiens) (Q16828 whole entry, looked up): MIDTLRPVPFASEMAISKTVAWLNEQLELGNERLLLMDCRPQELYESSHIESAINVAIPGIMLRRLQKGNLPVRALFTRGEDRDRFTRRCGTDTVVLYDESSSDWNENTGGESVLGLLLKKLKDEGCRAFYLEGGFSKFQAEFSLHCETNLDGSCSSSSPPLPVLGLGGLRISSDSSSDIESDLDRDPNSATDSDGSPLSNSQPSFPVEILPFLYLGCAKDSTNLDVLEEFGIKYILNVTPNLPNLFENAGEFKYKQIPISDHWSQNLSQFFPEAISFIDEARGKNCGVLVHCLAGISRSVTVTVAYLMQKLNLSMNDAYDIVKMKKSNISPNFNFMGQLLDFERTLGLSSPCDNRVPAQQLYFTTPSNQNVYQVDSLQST
Chain of Voltage-gated potassium channel subunit beta-2 (Rattus norvegicus) (P62483 whole entry, looked up): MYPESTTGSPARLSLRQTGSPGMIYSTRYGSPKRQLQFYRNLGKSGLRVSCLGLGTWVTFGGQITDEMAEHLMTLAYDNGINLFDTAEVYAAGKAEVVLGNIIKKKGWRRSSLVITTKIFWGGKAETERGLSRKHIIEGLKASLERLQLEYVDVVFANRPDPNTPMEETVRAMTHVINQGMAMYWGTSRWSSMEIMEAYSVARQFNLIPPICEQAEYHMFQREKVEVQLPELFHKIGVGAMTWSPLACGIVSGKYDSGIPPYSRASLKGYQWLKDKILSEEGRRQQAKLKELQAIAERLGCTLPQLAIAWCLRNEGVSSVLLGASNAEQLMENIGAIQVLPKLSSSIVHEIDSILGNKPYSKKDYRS
Chain of Alpha-2C adrenergic receptor (Homo sapiens) (P18825 whole entry, looked up): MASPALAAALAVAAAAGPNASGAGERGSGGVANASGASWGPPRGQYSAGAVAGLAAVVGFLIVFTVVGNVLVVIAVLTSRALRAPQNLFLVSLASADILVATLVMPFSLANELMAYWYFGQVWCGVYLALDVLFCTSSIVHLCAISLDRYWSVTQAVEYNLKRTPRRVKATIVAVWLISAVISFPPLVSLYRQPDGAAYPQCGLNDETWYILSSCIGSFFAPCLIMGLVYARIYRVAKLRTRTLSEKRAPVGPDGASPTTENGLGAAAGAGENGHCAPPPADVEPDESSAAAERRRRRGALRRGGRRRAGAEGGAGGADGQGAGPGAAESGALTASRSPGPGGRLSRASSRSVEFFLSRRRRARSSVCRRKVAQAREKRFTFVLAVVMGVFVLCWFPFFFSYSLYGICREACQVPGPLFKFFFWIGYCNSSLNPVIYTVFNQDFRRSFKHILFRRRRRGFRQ
Chain of Muscarinic acetylcholine receptor M4 (Homo sapiens) (P08173 whole entry, looked up): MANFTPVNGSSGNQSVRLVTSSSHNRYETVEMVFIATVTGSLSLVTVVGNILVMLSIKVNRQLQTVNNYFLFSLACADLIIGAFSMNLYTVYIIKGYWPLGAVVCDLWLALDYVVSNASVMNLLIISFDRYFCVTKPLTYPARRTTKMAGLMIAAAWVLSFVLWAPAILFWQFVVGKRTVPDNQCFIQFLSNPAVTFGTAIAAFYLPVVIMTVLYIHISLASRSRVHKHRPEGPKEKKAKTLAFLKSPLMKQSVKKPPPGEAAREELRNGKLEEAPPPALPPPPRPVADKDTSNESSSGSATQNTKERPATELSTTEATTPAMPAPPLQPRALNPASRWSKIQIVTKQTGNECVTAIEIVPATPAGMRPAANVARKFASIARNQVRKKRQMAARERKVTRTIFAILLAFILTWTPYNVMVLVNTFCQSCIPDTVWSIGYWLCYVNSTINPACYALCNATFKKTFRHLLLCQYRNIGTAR

Broadly, the inhibition is the drop in the measured response relative to a control, in per cent. Consider `NS(=O)(=O)c1cc2c(cc1Cl)NC(C(Cl)Cl)NS2(=O)=O` (configuration not stated), for which the cell count in assay [1] was found to be 646. Also, the inhibition was -8.4% (inactive) in assay [1]; -57% (inactive) in [3]; -4.44% (inactive) in assay [5]; 3.47% (inactive) in [10]; 13.9% (inactive) in assay [11]; 35.5% (inactive) in assay [12]. The inhibition of aggregation in assay [2] was 4.9% (inactive). The values for the nuclei count in assay [2] and in [3] were 109% and 134%, respectively. For the same compound, the figures for the z-score in assay [4] (setting [14]), in assay [4] (setting [15]) and in assay [4] (setting [16]) were -1.31, -0.533 and 1.7, respectively. The fluorescence slope in [6] was -0.512 (inactive). In addition, in [7], the NADPH fluorescence slope was -2e-05 (inactive). In addition, the slope in [8] is 0.00475 (inactive). Besides, the compound was classed as inactive in [9].
For the compound `O=C(O)c1cc(-c2ccccc2)nc2ccccc12`, the cell count in assay [1] was 572. For the same compound, the inhibition in assay [1] was -5.1% (inactive); in [3], -66.9% (inactive); in assay [5], -0.493% (inactive); in assay [10], -8.89% (inactive); in [11], 5.39% (inactive); in assay [12], 34.2% (inactive). Besides, the inhibition of aggregation in assay [2] was -4.1% (inactive). The nuclei count in assay [2] is 92.2%; in assay [3], 121%. Also, the z-score in [4] (setting [14]) was 0.461; in assay [4] (setting [15]), 0.0575; in assay [4] (setting [16]) it was -0.708. Also, the fluorescence slope in [6] was -0.459 (inactive). Moreover, in [7], the NADPH fluorescence slope is -5.4e-05 (inactive). For the same compound, the slope in [8] is 0.00561 (inactive). Further, the outcome in [9] was inactive.
As to `CC1=C(C)C(=O)C(CCCCC#CCCCC#CCO)=C(C)C1=O`, in [1], the cell count was determined as 531. For the same compound, the inhibition in assay [1] was 4.4% (inactive); in assay [3] it was -112% (inactive); in assay [5], 19.2% (inactive); in assay [10], -6.32% (inactive) and 57.1% (active); in [11], 14.4% (inactive); in assay [12] it was 32.8% (inactive). Besides, the inhibition of aggregation in assay [2] was 9.6% (inactive). The values for the nuclei count in assay [2] and in assay [3] were 95.5% and 108%, respectively. Also, the results for the z-score in assay [4] (setting [14]), in [4] (setting [15]) and in assay [4] (setting [16]) were 0.752, -0.729 and -1.42, respectively. For the same compound, in assay [6], the fluorescence slope is -0.452 (inactive). The NADPH fluorescence slope in assay [7] was -2.1e-05 (inactive). Besides, in assay [8], the slope was 0.00343 (inactive). In addition, the outcome in [9] was inactive.
For the compound `CC(C)CCNC(=O)[C@H](CC(C)C)NC(=O)[C@H]1O[C@@H]1C(=O)O`, the cell count in assay [1] turned out to be 625. The inhibition was -6.9% (inactive) in assay [1]; -39.7% (inactive) in assay [3]; 9.37% (inactive) in [5]; 10.6% (inactive) in assay [10]; 10.1% (inactive) in assay [11]; 34.8% (inactive) in assay [12]. Also, in assay [2], the inhibition of aggregation is 11.7% (inactive). Besides, the nuclei count in assay [2] stood at 98.3%; in assay [3], 134%. The z-score worked out at 0.0708 in assay [4] (setting [14]), 0.541 in assay [4] (setting [15]) and 0.76 in assay [4] (setting [16]). In [6], the fluorescence slope is -0.496 (inactive). Besides, the NADPH fluorescence slope in [7] was -1.1e-05 (inactive). Besides, the slope in assay [8] is 0.00458 (inactive). Further, the compound was classed as inactive in assay [9].
As to `COc1ccccc1C1C(C#N)=C(N)Oc2cc(C)n(Cc3ccccn3)c(=O)c21` (configuration not stated), the cell count in [1] stood at 679. Moreover, the inhibition is -2.4% (inactive) in [1]; -46.2% (inactive) in [3]; 0.671% (inactive) in assay [5]; 7.42% (inactive) in assay [10]; -7.32% (inactive) in [11]; 4.86% (inactive) in assay [12]. Besides, the inhibition of aggregation in assay [2] is 12% (inactive). Also, the figures for the nuclei count in assay [2] and in assay [3] were 99.3% and 122%, respectively. The z-score is 0.97 in assay [4] (setting [14]), -0.155 in assay [4] (setting [15]) and -0.154 in assay [4] (setting [16]). For the same compound, the fluorescence slope in assay [6] is -0.453 (inactive); in [13], 0.00473 (inactive). The NADPH fluorescence slope in [7] is -3.2e-05 (inactive). Further, the outcome in assay [9] was inactive.
Turning to `COc1ccc(OC)c(C2C(C#N)=C(N)Oc3cc(C)[nH]c(=O)c32)c1` (configuration not stated), the cell count in assay [1] was 544. For the same compound, the inhibition was -31.7% (inactive) in assay [1]; -48.5% (inactive) in [3]; -7.86% (inactive) in [5]; 15.7% (inactive) in assay [10]; 13.1% (inactive) in assay [11]; -12.4% (inactive) in [12]. Moreover, the inhibition of aggregation in assay [2] was 19.9% (inactive). Further, the nuclei count in [2] was found to be 88.9%; in assay [3], 122%. Besides, the results for the z-score in [4] (setting [14]), in assay [4] (setting [15]) and in assay [4] (setting [16]) were -0.908, -1.31 and -0.529, respectively. In [6], the fluorescence slope is -0.536 (inactive). In addition, the NADPH fluorescence slope in assay [7] was -5e-05 (inactive). Further, the slope in assay [8] was 0.00618 (inactive). Moreover, the compound was classed as inactive in [9].
